Nine compounds from PubChem BioAssay (NCI) can be followed below.

Test systems include HOP-62 NSCLC; NCI-H460 lung; A549/ATCC NSCLC; DU-145 prostate; MALME-3M melanoma; RXF 393 renal; SF-295 CNS; UACC-257 melanoma; M14 melanoma; SK-MEL-2 melanoma; UO-31 renal; A498 renal; RPMI-8226 leukemia; OVCAR-5 ovarian; OVCAR-4 ovarian; T-47D breast; HCC-2998 colon; 786-0 renal; SNB-19 CNS; HL-60(TB) leukemia.
Experiment in all cases: NCI-60 one-dose screen, 48 h (100 = growth as untreated, 0 = no growth, -100 = all killed)
Holding throughout (conditions): 10 µM unless noted

About 83,000 compounds went through this panel and 20% of them were active in at least one assay; those are over-represented in the sample as a whole.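 The test compound was applied at a single concentration to cells in 96-well plates for 48 hours, and percent growth was recorded.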 A number with no mark means an inactive call. Activity calls are given as the source filed them. Rule for the calls: active = growth percent below 10; inactive = the rest.

As for `CCOc1cc(C=C(C#N)C#N)cc(Br)c1O`, the growth is 111% in the assay with HOP-62 NSCLC; 102% in the assay on NCI-H460 lung; 102% in the assay on A549/ATCC NSCLC; 103% in the assay with DU-145 prostate; 106% in the assay on MALME-3M melanoma; 121% in the assay with RXF 393 renal. Further, the growth was 110% in the assay with SF-295 CNS; 107% in the assay with UACC-257 melanoma; 98% in the assay with M14 melanoma; 102% with SK-MEL-2 melanoma; 88.9% in the assay on UO-31 renal; 96.4% in the assay on A498 renal. Moreover, the growth in the assay on RPMI-8226 leukemia is 105%; in the assay on OVCAR-5 ovarian it was 108%; in the assay with OVCAR-4 ovarian, 103%; with T-47D breast, 98.5%; in the assay on HCC-2998 colon, 99.4%.

As for `Fc1ccc(C2=NN(c3ccccc3)C(c3sc(N(CCCl)CCCl)nc3Cl)C2)cc1` (stereo not given), the growth in the assay on HOP-62 NSCLC is 78%; with NCI-H460 lung it was 90.7%; in the assay with A549/ATCC NSCLC, 86.3%; in the assay with 786-0 renal, 92.2%; in the assay with DU-145 prostate, 109%; with MALME-3M melanoma, 102%. Besides, the growth in the assay on RXF 393 renal is 102%; in the assay with SF-295 CNS it was 85.5%; with UACC-257 melanoma, 86.7%; with M14 melanoma, 92.2%; in the assay with SNB-19 CNS, 95.6%; in the assay with SK-MEL-2 melanoma it was 84.5%. For the same compound, the growth in the assay on UO-31 renal is 67.6%; in the assay on A498 renal it was 92.4%; in the assay with HL-60(TB) leukemia, 103%; in the assay with OVCAR-5 ovarian, 91.5%; with OVCAR-4 ovarian, 78.8%; in the assay with T-47D breast it was 61.5%. For the same compound, in the assay with HCC-2998 colon, the growth was 103%.

In the case of `O=C(O)CC(Br)C(=O)CBr` (stereo not given), the growth was 105% in the assay with HOP-62 NSCLC; 108% with NCI-H460 lung; 99.9% in the assay with A549/ATCC NSCLC; 99.1% in the assay on 786-0 renal; 111% in the assay with DU-145 prostate; 103% in the assay with MALME-3M melanoma. Besides, the growth is 109% with RXF 393 renal; 98.2% in the assay on SF-295 CNS; 102% with UACC-257 melanoma; 103% with M14 melanoma; 104% in the assay on SNB-19 CNS; 86.1% in the assay with UO-31 renal. In addition, the growth was 104% in the assay with A498 renal; 105% in the assay with HL-60(TB) leukemia; 103% in the assay with RPMI-8226 leukemia; 106% in the assay with OVCAR-5 ovarian; 97.2% with OVCAR-4 ovarian; 103% in the assay with T-47D breast. The growth with HCC-2998 colon was 116%.

Take `CC(=O)Nc1ccc(C=C2C(=O)NC(=O)NC2=O)cc1`: the growth in the assay with HOP-62 NSCLC was 103%; with A549/ATCC NSCLC, 100%; in the assay on 786-0 renal, 96.3%; in the assay on DU-145 prostate, 124%; with RXF 393 renal, 118%; in the assay on SF-295 CNS, 104%. Besides, the growth with UACC-257 melanoma was 98.4%; in the assay with SNB-19 CNS, 98.4%; with SK-MEL-2 melanoma it was 109%; in the assay with UO-31 renal it was 84.5%; in the assay with RPMI-8226 leukemia it was 98.3%; in the assay on OVCAR-5 ovarian it was 107%. The growth with OVCAR-4 ovarian is 107%; in the assay with T-47D breast it was 106%; with HCC-2998 colon it was 104%.

For `O=C1c2ccccc2C(=O)N1[N+](=O)[O-]`, the growth with NCI-H460 lung was 102%; with A549/ATCC NSCLC, 95.4%; in the assay on 786-0 renal it was 100%; with DU-145 prostate, 106%; in the assay on MALME-3M melanoma it was 89.4%; in the assay on RXF 393 renal, 103%. For the same compound, the growth in the assay on SF-295 CNS is 103%; with UACC-257 melanoma, 101%; in the assay with M14 melanoma it was 105%; in the assay on SNB-19 CNS it was 6.79% (active); with SK-MEL-2 melanoma, 104%; in the assay with UO-31 renal, 85.9%. For the same compound, the growth in the assay on A498 renal is 93.6%; in the assay on HL-60(TB) leukemia, 113%; with RPMI-8226 leukemia, 101%; in the assay with OVCAR-5 ovarian, 112%; with OVCAR-4 ovarian it was 109%; with HCC-2998 colon, 87.2%.

As to `CN(Cc1cccnc1)N=O`, the growth in the assay with HOP-62 NSCLC was 93.1%; in the assay on NCI-H460 lung it was 103%; in the assay on A549/ATCC NSCLC, 94.5%; in the assay with 786-0 renal, 107%; in the assay on DU-145 prostate, 108%; with MALME-3M melanoma, 96.6%. Also, the growth is 104% in the assay on RXF 393 renal; 102% in the assay with SF-295 CNS; 95.7% in the assay with UACC-257 melanoma; 97.4% with M14 melanoma; 99.9% with SNB-19 CNS; 89% in the assay on SK-MEL-2 melanoma. Moreover, the growth with UO-31 renal was 84.7%; with A498 renal it was 104%; in the assay on HL-60(TB) leukemia, 97.6%; in the assay on RPMI-8226 leukemia it was 102%; in the assay on OVCAR-5 ovarian, 99.8%; in the assay with OVCAR-4 ovarian it was 102%. In addition, the growth in the assay with T-47D breast was 90.7%; with HCC-2998 colon, 112%.

On to `NS(=O)(=O)c1nc[nH]c1[N+](=O)[O-]`, for which the growth in the assay with NCI-H460 lung is 106%; in the assay with 786-0 renal, 102%; in the assay with DU-145 prostate it was 111%; in the assay on MALME-3M melanoma, 102%; with RXF 393 renal it was 116%; in the assay on SF-295 CNS it was 108%. Further, the growth with UACC-257 melanoma was 119%; in the assay on M14 melanoma, 102%; with SNB-19 CNS, 105%; with SK-MEL-2 melanoma, 111%; in the assay on UO-31 renal, 84.7%; in the assay on HL-60(TB) leukemia, 102%. Further, the growth is 101% with RPMI-8226 leukemia; 96.7% with OVCAR-5 ovarian; 105% in the assay on OVCAR-4 ovarian; 99.8% in the assay on T-47D breast; 100% in the assay on HCC-2998 colon.

In the case of `COc1cc(C2CC(=O)Nc3nc(N)[se]c32)cc(OC)c1OC` (stereo not given), the growth in the assay on HOP-62 NSCLC is 70.9%; in the assay on NCI-H460 lung, 25.1%; in the assay on A549/ATCC NSCLC it was 45.7%; with 786-0 renal, 114%; with DU-145 prostate, 101%; in the assay with MALME-3M melanoma it was 105%. Moreover, the growth was 116% in the assay on RXF 393 renal; 7.05% (active) in the assay with SF-295 CNS; 99.6% in the assay with UACC-257 melanoma; 115% in the assay on M14 melanoma; 52.1% with SNB-19 CNS; 89.2% in the assay on SK-MEL-2 melanoma. Also, the growth was 99.9% with UO-31 renal; 82.8% in the assay on A498 renal; 89.1% with HL-60(TB) leukemia; 101% in the assay on RPMI-8226 leukemia; 93.4% in the assay with OVCAR-5 ovarian; 105% in the assay on OVCAR-4 ovarian. For the same compound, the growth in the assay with T-47D breast was 74.5%; in the assay with HCC-2998 colon, 107%.

`CNC(=O)Oc1cc(C(C)C)ccc1Sc1ccc(C(C)C)cc1OC(=O)NC`: the growth in the assay on HOP-62 NSCLC is 75.9%; in the assay on NCI-H460 lung, 34.9%; in the assay with A549/ATCC NSCLC, 64.2%; in the assay on 786-0 renal, 105%; in the assay with DU-145 prostate it was 72.8%; with MALME-3M melanoma it was 62.7%. The growth in the assay with RXF 393 renal is 64.3%; in the assay with SF-295 CNS, 26.9%; in the assay on UACC-257 melanoma it was 65.5%; in the assay with M14 melanoma, 89.2%; in the assay with SNB-19 CNS, 79%; with SK-MEL-2 melanoma it was 72.4%. In addition, the growth is 65.7% in the assay with UO-31 renal; 88.5% in the assay with A498 renal; 40.4% in the assay on HL-60(TB) leukemia; 51.2% with RPMI-8226 leukemia; 95.7% in the assay on OVCAR-5 ovarian; 80.8% with OVCAR-4 ovarian. The figures for the growth in the assay with T-47D breast and in the assay on HCC-2998 colon were 77.7% and 104%, respectively.
